From PubChem BioAssay
Most compounds without a hit are left out; they make up all but 4.1% or so of the library.
hgDAF12 agonist – H. glycines DAF-12 receptor agonists, primary screen, cell-based, luminescence, HEK293, GAL4 fusion, UAS-luciferase; HEK293 GAL4-hgDAF12 UAS-luciferase reporter, agonist luminescence; normalized to butyrate control; activation, % at 6.8 µM; 370,000 compounds, 1.8% hits; AID 687014, 2013;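 active = activation above a cutoff set at the mean of all screened compounds plus 3 SD, cut at about 10% in these data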
PolyA inh – polyadenylation inhibitors in yeast reporter cells, primary screen, luminescence, S. cerevisiae; S. cerevisiae SKY197-pL101 polyadenylation reporter, beta-gal luminescence; efflux-impaired pdr1/pdr3 knockout yeast; score 100 = 6 SD above DMSO; activity score, % at 12 µM; 300,000 compounds, 0.02% hits;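 active = lowest replicate activity score at least 50, where 100 means six control SD above control mean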;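 also: yeast exposed to compound for 9 h at 30 °C; higher score means more reporter readthrough which indicates perturbed polyadenylation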
hcDAF-12 act – H. contortus DAF-12 nuclear receptor activators, primary screen, cell-based, luminescence, HEK293, lit1-tk-luc reporter. HEK293 hcDAF-12 lit1-tk-luc reporter; 0% DMSO, 100% Δ7-dafachronic acid. AID 652067, 2013. 370,000 compounds, 1.4% hits. activation, % at 6.8 µM;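 active = activation above the mean of all tested compounds plus 3 SD, cut at about 5.5% in these data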
DAX1 inh-1 – DAX1 (NR0B1) inhibitors, primary screen, cell-based, HEK293, Gal4-DAX1, luciferase luminescence; inhibition, % at 6.75 µM; HEK293 Gal4-DAX1 luciferase reporter; 340,000 compounds, 0.99% hits; Nuclear receptor subfamily 0 group B member 1 (Homo sapiens), P51843; AID 504766, 2011;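 active = inhibition above the mean over all tested compounds plus 3 SD, cut at about 4.2% in these data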;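 also: inhibition shows as a rise in luminescence from relieved DAX1 repression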
Target sequence (P51843 207-470 limits assumed): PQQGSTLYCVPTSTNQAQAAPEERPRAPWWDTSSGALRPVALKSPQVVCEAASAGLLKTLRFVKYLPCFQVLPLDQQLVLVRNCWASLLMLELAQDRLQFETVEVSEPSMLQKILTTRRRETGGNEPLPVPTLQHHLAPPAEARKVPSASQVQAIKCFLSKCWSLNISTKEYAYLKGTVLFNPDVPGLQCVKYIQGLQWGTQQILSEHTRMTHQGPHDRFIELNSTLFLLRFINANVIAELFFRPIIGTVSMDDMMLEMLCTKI
ssDAF-12 act – S. stercoralis DAF-12 nuclear receptor activators, primary screen, cell-based, luminescence, HEK293, GRIP1 co-expression, lit1-tk-luc; Nuclear hormone receptor DAF-12 (Strongyloides stercoralis); AID 652126, 2013; 370,000 compounds, 1% hits; activation, % at 6.8 µM; HEK293 ssDAF-12/GRIP1 lit1-tk-luc reporter; % of 3 µM dafachronic acid response;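 active = activation above the mean over all tested compounds plus 3 SD, cut at about 0.9% in these data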
DAX1 inh-2 – DAX1 (NR0B1) inhibitors on StAR promoter, primary screen, cell-based, luminescence, SF-1 (NR5A1), full-length DAX-1 | inhibition, % at 6.8 µM | 370,000 compounds, 1.1% hits | HEK293T StAR-luciferase reporter, SF-1/DAX-1 repression relief | AID 652010, 2013;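 active = inhibition above the mean over all tested compounds plus 3 SD, cut at about 3.6% in these data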;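 also: higher inhibition means more luminescence from relief of DAX-1 repression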
LXRb hcDAF ctr – LXR agonists, Gal4 luciferase reporter, confirmation, counter-screen for hcDAF-12 agonist project, cell-based, luminescence, HEK293, H. contortus campaign; HEK293 Gal4-LXR tk-luc reporter, 24 h; normalized: DMSO 0%, positive control 100%; AID 743027, 2013; 3,400 tested, under 10 active; activation, % at 6.8 µM; shares compounds with hcDAF-12 act;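 active = mean percent activation of the reporter above a cutoff set as the average over tested compounds plus their standard deviation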
Target sequence (P55055 whole entry, looked up, the tested form may be a part): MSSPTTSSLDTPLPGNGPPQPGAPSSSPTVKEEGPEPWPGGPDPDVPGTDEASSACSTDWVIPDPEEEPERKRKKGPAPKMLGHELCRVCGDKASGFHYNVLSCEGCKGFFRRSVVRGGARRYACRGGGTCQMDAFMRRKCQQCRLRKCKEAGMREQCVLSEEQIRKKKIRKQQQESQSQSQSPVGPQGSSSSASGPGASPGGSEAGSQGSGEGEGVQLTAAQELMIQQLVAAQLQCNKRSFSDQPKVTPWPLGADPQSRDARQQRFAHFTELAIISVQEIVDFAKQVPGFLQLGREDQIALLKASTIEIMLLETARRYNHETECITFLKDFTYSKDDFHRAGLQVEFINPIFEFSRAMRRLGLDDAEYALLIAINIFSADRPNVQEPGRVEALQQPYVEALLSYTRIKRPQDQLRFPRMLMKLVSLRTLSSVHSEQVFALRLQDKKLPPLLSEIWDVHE
hcDAF12 ag – H. contortus DAF-12 receptor agonists, confirmation, cell-based, luminescence, HEK293, lit1-tk-luc, triplicate; shares compounds with hcDAF-12 act; HEK293 hcDAF-12 lit1-tk-luc reporter; % of Δ7-dafachronic acid response; activation, % at 6.8 µM; 3,400 compounds, 61% hits;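 active = mean activation across triplicate tests above the threshold derived from the earlier primary screen, cut at about 5.5% in these data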
Each line names hits and unclear results; the compound was inactive in the other large screens (follow-up assays come after a bar, where shown).

CC(=O)Nc1cccc(C(=O)N/N=C/c2c[nH]c3ccccc23)c1	hcDAF-12 act 8.5, ssDAF-12 act 0.9 | LXRb hcDAF ctr inactive | hcDAF12 ag inactive
O=S(=O)(O)c1ccc(N2N=C(c3ccccc3)CC2c2ccccc2)cc1 (centres undefined)	hcDAF-12 act 7.4 | LXRb hcDAF ctr inactive | hcDAF12 ag inactive
Cc1occc1C(=O)N=Nc1c(O)n(C)c2ccccc12	hgDAF12 agonist 16.8, hcDAF-12 act 14.7, ssDAF-12 act 1.0 | LXRb hcDAF ctr inactive | hcDAF12 ag 15.3
Clc1ccc(-c2cc(-c3nnc4sc(Cc5cccs5)nn34)[nH]n2)cc1	none (no result: PolyA inh, DAX1 inh-1)
CC(=O)Oc1ccc(/C=C2/CCc3ccccc3C2=O)cc1	hcDAF-12 act 7.3 | LXRb hcDAF ctr inactive | hcDAF12 ag inactive
Cc1ccc(OC(=O)N(C)C[C@H]2OCc3cn(nn3)CCCC(=O)N([C@@H](C)CO)C[C@@H]2C)cc1	none (no result: PolyA inh, DAX1 inh-1)
COc1cccc(NC(=O)n2ncc3c(C)cccc32)c1	hgDAF12 agonist 16.9, hcDAF-12 act 13.3, ssDAF-12 act 1.8 | LXRb hcDAF ctr inactive | hcDAF12 ag 13.5
CCC1CCC(NC(=O)Nc2cccc(OC)c2)CC1 (centres undefined)	hgDAF12 agonist 19, hcDAF-12 act 12 | LXRb hcDAF ctr inactive | hcDAF12 ag 6.2
COc1nc2c(C)cccc2cc1-c1noc(-c2ccco2)n1	hcDAF-12 act 6.9 (no result: PolyA inh) | LXRb hcDAF ctr inactive | hcDAF12 ag inactive
CCS(=O)(=O)Nc1c(C(=O)O)[nH]c2ccccc12	hcDAF-12 act 7.6 | LXRb hcDAF ctr inactive | hcDAF12 ag inactive
O=C(NCc1ccccc1)[C@@H]1CCCN1C(=O)[C@@H](NS(=O)(=O)c1ccc(F)cc1F)c1ccccc1	none (no result: PolyA inh, DAX1 inh-1)
COc1cc(/C=C2\SC(=S)N(NC(=O)c3ccc(O)c(OC)c3)C2=O)ccc1O	none
COCCCNc1nc2c(-c3cccc(C)c3)nnn2c2ccccc12	hcDAF-12 act 6.9 | LXRb hcDAF ctr inactive | hcDAF12 ag inactive
O=S(=O)(Nc1ccn(-c2ccccc2)n1)c1ccc(Br)cc1	hcDAF-12 act 7.3 | LXRb hcDAF ctr inactive | hcDAF12 ag inactive
[O-]C(=C(C(=S)Nc1cccc2ccccc12)[n+]1ccccc1)c1ccc2c(c1)OCCO2	none (no result: hgDAF12 agonist, PolyA inh, hcDAF-12 act, ssDAF-12 act, DAX1 inh-2)
CC(C)C[C@@H]1O[C@H](CCc2ccccc2)Cc2[nH][nH]c(=O)c21	none (no result: PolyA inh, DAX1 inh-1)
NC(=O)C1CCCN(C(=S)Nc2ccccc2)C1 (centres undefined)	none
COc1ccc(C2=NN(S(C)(=O)=O)C(c3ccc4nccnc4c3)C2)cc1 (centres undefined)	hcDAF-12 act 8.4 | LXRb hcDAF ctr inactive | hcDAF12 ag inactive
Cc1ccc(NN=C2c3ccccc3-c3ccccc32)cc1	hcDAF-12 act 10.7 | LXRb hcDAF ctr inactive | hcDAF12 ag 9.0
COc1ccc2c(c1)oc(=O)c1ccccc12	none
CC(C)CCNC(=O)C1CC(c2ccccc2[N+](=O)[O-])=NO1 (centres undefined)	hcDAF-12 act 7.2 | LXRb hcDAF ctr inactive | hcDAF12 ag inactive
COC(=O)c1c(-c2ccccc2)oc2c1C(OCCO)CCC2 (centres undefined)	none (no result: PolyA inh, DAX1 inh-1)
O=C(Nc1ccccc1SC(=O)c1ccccc1)c1ccccc1	hcDAF-12 act 7.8, DAX1 inh-1 4.4, ssDAF-12 act 1.8 (no result: PolyA inh) | LXRb hcDAF ctr inactive | hcDAF12 ag 9.9
COc1n[nH]c(C(=O)Nc2nc3ccccc3s2)c1[N+](=O)[O-]	hcDAF-12 act 8.0 | LXRb hcDAF ctr inactive | hcDAF12 ag 6.1
COc1ccc2c(/C=N/Nc3ccc(C(=O)O)cc3)c[nH]c2c1	hcDAF-12 act 10.0, ssDAF-12 act 0.9 | LXRb hcDAF ctr inactive | hcDAF12 ag 10.1
COc1ccc(-c2cc(C(=O)N3CCCCCC3)no2)cc1	hcDAF-12 act 7.6, DAX1 inh-1 6.2 | LXRb hcDAF ctr inactive | hcDAF12 ag inactive
O=C(CCCC(=O)N1CCN(c2ccccc2F)CC1)N1CCN(c2ccccc2F)CC1	none
CN=CC1=C(O)c2ccccc2C1=O	none
CC(=O)/C=C1\OCc2cc(OCc3ccccc3)ccc21	none (no result: PolyA inh, DAX1 inh-1)
C=CCn1c(C)nnc1SCC(=O)Nc1nc(C)c(C(=O)N(C)C)s1	hcDAF-12 act 7.3 | LXRb hcDAF ctr inactive | hcDAF12 ag inactive
O=C(Nc1nc2c(F)cc(F)cc2s1)c1ccccn1	hgDAF12 agonist 13, hcDAF-12 act 7.0 | LXRb hcDAF ctr inactive | hcDAF12 ag inactive
c1ccc(-c2cnc(CSc3nnc4ccccn34)o2)cc1	hgDAF12 agonist 12, hcDAF-12 act 8.5 | LXRb hcDAF ctr inactive | hcDAF12 ag 5.8
CCCCC12CN3CCN(CC(C3)/C1=N\NC(=O)c1ccccc1N)C2	hgDAF12 agonist 10.7, hcDAF-12 act 9.4 | LXRb hcDAF ctr inactive | hcDAF12 ag inactive
CCOC(=O)c1sc2nc3c(SCCC(=O)O)cc(C(=O)c4cc(OC)ccc4O)cn3c(=O)c2c1C	none
O=[N+]([O-])c1ccc2cn[nH]c2c1	hcDAF-12 act 8.3 | LXRb hcDAF ctr inactive | hcDAF12 ag inactive
Brc1cc2c(cc1/C=N/Nc1nc3ccccc3s1)OCO2	none
O=C(C[n+]1ccc(C(=O)N/N=C/c2ccc(OCc3ccccc3)cc2)cc1)c1ccccc1	hcDAF-12 act 7.5 | LXRb hcDAF ctr inactive | hcDAF12 ag inactive
CC1=C(C(=O)Nc2ccccn2)C(c2ccc(Cl)cc2Cl)NC(=S)N1 (centres undefined)	none
COc1ccc(Nc2cc(C)nc3c(C)cccc23)cc1OC	none
Cc1noc(C)c1C(=O)Nc1nccs1	none
S=C(Nc1ccccc1)Nc1ccc(Br)cn1	none
CC(C)COc1ccc(-c2csc(N3CCC(C(N)=O)CC3)n2)cc1	none (no result: PolyA inh, DAX1 inh-1, DAX1 inh-2)
O=C(COc1ccccc1Cl)Nc1ccc2c(c1)C(=O)NC2=O	none
